In PubChem BioAssay AID651724 (National Center for Advancing Translational Sciences (NCATS), 2012) one finds activity change data, which are given here for 91 compounds.

Molecules are shown by their SMILES. Out of some 340,000 compounds screened, about 1,700 (0.5%) were called active. Another 2% or so got no clear call; they are omitted. No stated cut-off is given here; in the data, active means activity change below about -65%; inconclusive means mostly about -30% to -63%; inactive means weaker than that. Many of the other results were omitted from the sample, so actives are more common in it than they were.
On the % scale 0 is the no-effect control and ±100 the full control effect.

The test system of this assay is CtBP / adenovirus E1A interaction (AlphaScreen). In words: qHTS Assay for Inhibitors of the CtBP/E1A Interaction. To be noted: AlphaScreen GST-E1A/His-CtBP binding, 1536-well; hits give low values. In a few lines:
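AlphaScreen with 125 nM GST-E1A and 125 nM His-CtBP (5X stocks) in Tris pH 8.0, 300 mM NaCl, BSA, Tween 20, TCEP. Compounds preincubated 2 h at 37 deg C, then glutathione donor/nickel acceptor beads added for 1 h at 37 deg C in dark.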
Background: qHTS replaces the single test concentration by a dilution series.
Regarding `CC(=O)Nc1cccc(-c2cc(NC=O)c3ncc(-c4ccc(F)c(Cl)c4)n3c2)c1`, the activity change was 6.58% (inactive).

In the case of `O=C(NCCCn1ccnc1)C(=O)NCC1OCCN1S(=O)(=O)c1cc(F)ccc1F` (stereo unspecified), the activity change was -71.2% (active).

For the compound `Cc1[nH]c2ccccc2c1C(=O)c1cc([C@H](NC(=O)OC(C)(C)C)C(C)C)sc1N`, the activity change is -23.1% (inactive).

Turning to `CCOC(=O)c1nc(Nc2ccc(C(=O)OC)cc2)c2ccccc2n1`, the activity change is -86.6% (active).

As for `Cc1c(NC(=O)CSc2cccc3cccnc23)c(=O)n(-c2ccccc2)n1C`, the activity change is -87.1% (active).

For `C=CCC[C@@H](CCCCC)OC(=O)/C=C/[C@@H](O)[C@H](O)C[C@H](O)CC=C`, the activity change is -9.7% (inactive).

Consider `Cc1cccn2c(=O)c3cc(C(=O)NCCN4CCOCC4)c(=N)n(Cc4cccnc4)c3nc12`, for which the activity change was -25.6% (inactive).

As for `Cc1ccccc1OCCC(=O)Nc1c(C)n(C)n(-c2ccccc2)c1=O`, the activity change was -0.0402% (inactive).

Take `CCN(CC)C(=O)C1=C(C)N(Cc2ccc(F)cc2)C(=O)C(CC(=O)NCc2cccc3ccccc23)C1` (stereo unspecified): the activity change is -2.72% (inactive).

As for `C[C@@H]1CN([C@@H](C)CO)C(=O)CCCn2nncc2CO[C@H]1CN(C)C(=O)Nc1ccc(C(F)(F)F)cc1`, the activity change is -18.9% (inactive).

`O=C(CSc1cccc2cccnc12)N/N=C/c1cccnc1`: the activity change is -93.9% (active).

For `CCCCN(C=O)c1c(CC)nc2c(OCCC3CCCCC3)cccn12`, the activity change is -11% (inactive).

Take `COc1ccc(C/C(C)=N/NC(=O)c2cc(C)oc2C)cc1`: the activity change was 8.03% (inactive).

As for `COc1ccc(CC(=O)Nc2ccccc2NC(=O)c2ccco2)cc1OC`, the activity change was 5.07% (inactive).

With `C=CCNC(=O)COc1coc(CN2CCN(Cc3ccccc3)CC2)cc1=O`, the activity change is 2.1% (inactive).

Regarding `O=C(CSc1nc2ccccc2o1)N/N=C/c1ccccc1C(=O)O`, the activity change was -92.7% (active).

As to `O=C(COC(=O)c1ccccn1)NNC(=O)c1ccc(Br)cc1`, the activity change is -15.7% (inactive).

In the case of `CC(C)Oc1ccc(CN2CCC2(C)C(=O)NCc2ccc(C(F)(F)F)cc2)cc1` (stereo unspecified), the activity change was 0.872% (inactive).

As for `CCCCOCCCNC(=O)C[C@@H]1C[C@@]2(C(=O)OC)CCCCC=C2N(CCC2=CCCCC2)C1=O`, the activity change was -1.56% (inactive).

As to `CC1(C(=O)NS(=O)(=O)c2ccc3ccccc3c2)CCN1C(=O)C1(c2ccc(Cl)cc2)CCC1` (stereo unspecified), the activity change is -4.19% (inactive).

Regarding `CC(NC(=O)c1ccco1)C(=O)Nc1nc(-c2ccccn2)cs1` (stereo unspecified), the activity change is -88.4% (active).

Take `O=C(OCC(=O)N1CCCCCC1)c1cnc(Cl)c(Cl)c1`: the activity change is -78.7% (active).

For the compound `CCOc1ccc(CCN2C(=S)N([C@@H](CC(C)C)CN3CCC[C@@H]3CN3C(=S)NC[C@@H]3Cc3ccc(O)cc3)C[C@@H]2CC(C)C)cc1`, the activity change was -10.9% (inactive).

`O=C(CSc1nc2cccc(F)c2c(=O)n1-c1ccccc1)Nc1ccc2c(c1)CCC2`: the activity change is 8.09% (inactive).

`Cc1ccc(OCCOCCOc2ccc(Br)cc2/C=N\NC(=O)c2ccncc2)cc1`: the activity change was -10.2% (inactive).

Take `Oc1ccc(/C=N/Nc2ccc(C(F)(F)F)cn2)cc1O`: the activity change was -14% (inactive).

Take `S=C(NN=Cc1ccccn1)Nc1ccccn1`: the activity change is -73.6% (active).

For the compound `COCC1CCCCN1C(=O)c1cc(COc2ccc(C)c(C)c2)on1` (stereo unspecified), the activity change is -0.436% (inactive).

Take `Cc1cccc(-n2cnc(C(=O)Nc3cccnc3)c2)n1`: the activity change was 3.1% (inactive).

Consider `O=C(CN1C(=O)C2C3C=CC(C3)C2C1=O)NCCc1ccccc1Cl` (stereo unspecified), for which the activity change was 12.6% (inactive).

For the compound `Cc1n[nH]c(=O)nc1N/N=C/c1cccs1`, the activity change is -89.5% (active).

`NC(c1csc(NC(=O)Nc2cccc(C(F)(F)F)c2)n1)C1CCCCC1` (stereo unspecified): the activity change was -2.68% (inactive).

On to `CC1(C(=O)NS(=O)(=O)c2ccccc2)CCN1C(=O)Cc1ccc(-c2ccccc2)cc1` (stereo unspecified), for which the activity change was 1.02% (inactive).

Take `CCOC(=O)[C@]12CCCC=C1N(CCC1=CCCCC1)C(=O)[C@H](CC(=O)N1CCN(C(=O)c3ccco3)CC1)C2`: the activity change is -6.31% (inactive).

On to `Cc1c2cnn(CC(=O)NCc3ccccn3)c(=O)c2c(C)n1Cc1ccc(Cl)cc1`, for which the activity change is -67.4% (active).

Regarding `COC(=O)[C@@]12C[C@@H](CC(=O)N3CCC(c4ccccc4)CC3)C(=O)N(Cc3ccccc3)C1=CCC(C)(C)C2`, the activity change was 0.365% (inactive).

Take `Cc1nnc(N/N=C/C2CC=CCC2)[nH]c1=O` (stereo unspecified): the activity change is -19.9% (inactive).

On to `Cc1cc([N+](=O)[O-])ccc1NC1CCCC1`, for which the activity change is -0.0944% (inactive).

As to `CN(C)S(=O)(=O)c1ccc(Cl)c(NC(=O)COC(=O)CC(NC(N)=O)c2ccc(Cl)cc2)c1` (stereo unspecified), the activity change was -6.53% (inactive).

For the compound `O=S(=O)(c1cccc(C(F)(F)F)c1)N1c2ccccc2-n2cccc2C1c1cccnc1` (stereo unspecified), the activity change is 1.4% (inactive).

Take `CSCCC(c1nnnn1Cc1ccccc1)N1CCN(C/C=C/c2ccccc2)CC1` (stereo unspecified): the activity change is -18.4% (inactive).

As for `O=c1[nH]c(NCCO)nnc1Cc1ccc(Cl)cc1`, the activity change was 0.739% (inactive).

Turning to `CSCCC(NC(=O)c1ccco1)C(=O)Nc1cc(C)ccn1` (stereo unspecified), the activity change was 0.873% (inactive).

On to `COc1ccc(C(C)(C)C)cc1NC(=O)CN(C)C1=NS(=O)(=O)c2ccccc21`, for which the activity change is 2.94% (inactive).

`CCCOc1ccc(F)cc1-c1cc(C(=O)NCc2ccc(F)cc2)[nH]n1`: the activity change was 0% (inactive).

Turning to `Cc1ncc(CO)c(/C=N/NC(=O)c2cccc(S(=O)(=O)N3CCCC3)c2)c1O`, the activity change is 0% (inactive).

Consider `O=C1[C@H]2[C@@H](c3ccc(C(F)(F)F)cc3)N[C@]3(CCCN(Cc4ccc(Cl)cc4)C3=O)[C@H]2C(=O)N1Cc1ccccc1`, for which the activity change was 5.38% (inactive).

Turning to `O=C1c2ccccc2C(=O)c2c1cccc2N1CCN(CCO)CC1`, the activity change was -25.7% (inactive).

Turning to `O=C(COc1cc2oc(=O)c3c(c2cc1Cl)CCC3)NCCCN1CCOCC1`, the activity change was -65.9% (active).

Turning to `Oc1ccc2ccccc2c1N=Nc1nccs1`, the activity change was -93.9% (active).

On to `COC(=O)c1ccc(NC(=O)CSc2nc(N)c(NC(=O)c3ccc(Br)o3)c(=O)[nH]2)cc1`, for which the activity change is -65.1% (active).

Turning to `O=C(NCCCc1ccccc1)C(=O)NCC1OCCN1S(=O)(=O)c1ccccc1` (stereo unspecified), the activity change was 22.6% (inactive).

Regarding `C/C(=N\NC(=O)c1ccoc1C)c1ccccc1O`, the activity change is -25.9% (inactive).

Consider `Cc1ccc(/C=N/NC(=O)CSc2nc3ccccc3o2)cc1`, for which the activity change was -93.4% (active).

For `COc1ccccc1-c1cc2nc(NCc3cccc(Cl)c3)ccn2n1`, the activity change was 3.38% (inactive).

For `O=C(COc1ccccc1F)NC1CC1`, the activity change is 8.72% (inactive).

Regarding `CCOC(=O)N1CCN(C(c2cccnc2)c2ccc3cccnc3c2O)CC1` (stereo unspecified), the activity change was -91.9% (active).

As for `COc1ccc(CCNS(=O)(=O)c2cccc3cccnc23)cc1OC`, the activity change is -9.76% (inactive).

For `S=c1[nH]nc(-c2cccs2)n1/N=C/c1cccs1`, the activity change was 0% (inactive).

With `O=S(=O)(NCCOc1cccc2cccnc12)c1ccc(F)cc1`, the activity change is 6.61% (inactive).

With `NC(c1csc(NC(=O)Nc2ccccc2Oc2ccccc2)n1)c1ccccc1Cl` (stereo unspecified), the activity change is -22.8% (inactive).

For the compound `Cc1nnc(N/N=C/c2ccccn2)[nH]c1=O`, the activity change is -90.3% (active).

For `Cc1ccc(Nc2ncnc3c2cnn3C)c(C)c1`, the activity change is 3.32% (inactive).

For `C[C@@H]1CN([C@H](C)CO)C(=O)c2cc(Br)cnc2O[C@@H]1CN(C)Cc1cncnc1`, the activity change is -16.6% (inactive).

Regarding `COc1ccc(-c2coc3c(C(=O)NC(C)C)cccc23)c(C)c1`, the activity change was -12.9% (inactive).

Regarding `Cc1c(NC(=O)COC(=O)/C=C/c2cccc(F)c2)c(=O)n(-c2ccccc2)n1C`, the activity change is 0.516% (inactive).

As to `CCCCC(=O)N(C)c1c(CC)nc2c(OCc3ccc(S(C)(=O)=O)cc3)cccn12`, the activity change was 0.375% (inactive).

Consider `O=C(Nc1ccc(Cl)cc1)C1Cc2c(-c3ccc4c(c3)OCO4)ccnc2O1` (stereo unspecified), for which the activity change was -5.12% (inactive).

For the compound `COc1cc(NC(=O)c2cc(-c3ccc(F)cc3OC(C)C)n[nH]2)cc(OC)c1OC`, the activity change was -4.63% (inactive).

Regarding `Cc1cccc(C)c1Cn1c(C)c(C(=O)NCc2cccc(Cl)c2)sc1=O`, the activity change was -20% (inactive).

Take `Nc1nonc1-n1nnc(C(=O)N/N=C/c2ccccc2O)c1CN1CCCC1`: the activity change was -92.6% (active).

For `COc1ccc(C(=O)Nc2c(N)nc(SCC(=O)Nc3ccc(C(C)=O)cc3)[nH]c2=O)cc1`, the activity change was -2.12% (inactive).

On to `COC(=O)c1ccc(NCC(=O)c2ccccc2)cc1`, for which the activity change was 6.11% (inactive).

Regarding `Cc1ccc(S(=O)(=O)NC2CCCCCC2)cc1`, the activity change is 10.7% (inactive).

As for `O=S(=O)(Nc1ccc2nc(-c3ccco3)[nH]c2c1)c1ccccc1`, the activity change is -18.3% (inactive).

For the compound `CC(C)N=C1CCCC1C(=S)SSC(=S)C1CCCC1=NC(C)C` (stereo unspecified), the activity change was -5.04% (inactive).

Turning to `CCOc1cc(/C=N/n2cnnc2)c(Br)cc1O`, the activity change was -6.92% (inactive).

On to `Cc1ccccc1-c1csc(C(O)c2cccc(Cl)c2)n1` (stereo unspecified), for which the activity change is 3.42% (inactive).

As to `O=C(OCC(=O)N1CCCC1)c1ccc(Cl)nc1`, the activity change was 2.13% (inactive).

For `CCC(C(=O)OCCN(CC)CC)c1ccccc1` (stereo unspecified), the activity change was -0.583% (inactive).

For `COc1ccc(CCn2c(=N)c(C(=O)NCc3ccco3)cc3c(=O)n4cccc(C)c4nc32)cc1`, the activity change is -81.7% (active).

Turning to `Cc1noc(C)c1-c1ccc(C(=O)NCc2ccncc2)c2occc12`, the activity change was -17.7% (inactive).

Regarding `CNC(=S)N1CCN(c2ccccn2)CC1`, the activity change was 5.96% (inactive).

With `Cc1ccc(C(=O)O)cc1NC(=O)c1ccc(Cn2nc(C)c(Cl)c2C)o1`, the activity change was 0% (inactive).

Take `Cc1ccc(CN2CCN(c3ncccn3)CC2)c(C)c1`: the activity change was -0.239% (inactive).

Regarding `CCOC(=O)C=Cc1ccc(C(=O)OCC)[nH]1`, the activity change is 1.94% (inactive).

Take `COC(=O)C1=CN(c2c(C)cc(C)cc2C)C(N)=C(C#N)C1c1cccc(F)c1` (stereo unspecified): the activity change is 3.08% (inactive).

For the compound `COc1cc(/C=N/NC(=O)CNC(=O)c2ccncc2)ccc1OC(C)=O`, the activity change was -2.8% (inactive).

As for `CC1(C(=O)NS(=O)(=O)c2ccc(Cl)cc2)CCN1C(=O)CC1CCCC1` (stereo unspecified), the activity change is 2.24% (inactive).

With `Cc1ccc(-n2c(SCC(=O)NCCC3=CCCCC3)nc3n[nH]c(C)c3c2=N)cc1Cl`, the activity change is -20.7% (inactive).

Take `CCCCCCN1CCN(C2CN(Cc3cn(CCCCCC)nn3)S(=O)(=O)C2)CC1` (stereo unspecified): the activity change is 0.678% (inactive).
